We go through nine molecules from PubChem BioAssay (NCATS).

Where “and” joins values, the source holds several entries; their conditions need not be identical. Equal values may be shown once. Results filed as inconclusive are left out. Values without a mark were called inactive. Calls of active or inactive are those of the source. Calls come from the whole dose curve; as a rule, active = well fitted curve in the direction sought with a large enough effect; inconclusive = small, poorly fitted or top-dose-only effect, or another doubt; inactive = no such curve, though single readings can be large; an effect the other way counts as inactive or inconclusive.

One assay has as its system MCC-26. Kind of assay: qHTS assay to identify novel small-molecules to repurpose for Merkel cell carcinoma treatment (AID 1296009). Note: nearly all actives have a fitted effect of over 60% in size. The settings on record: MCC and control cell lines, CellTiter-Glo viability, 72 h; series mostly up to 46 µM. The method in brief: (§1)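 72 hr, 37 degree celsius; NPC 8-pt / MIPE 11-pt dose response; compound pinned in DMSO; CellTiter-Glo, 10 min RT, luminescence; normalized to no-cell and DMSO controls.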
(In general: qHTS replaces the single test concentration by a dilution series.)

The subject of the next assay is MKL-1. The assay is described as above. The settings on record: MCC and control cell lines, CellTiter-Glo viability, 72 h; series mostly up to 46 µM. The method in brief:
as §1
Background: ATP-based viability assays read luminescence as a measure of living cells.

The next assay concerns MKL-2. The assay is described as above. As to conditions: MCC and control cell lines, CellTiter-Glo viability, 72 h; series mostly up to 46 µM. The procedure, abridged:
as §1

The next assay concerns NIH3T3. Described as above. As to conditions: MCC and control cell lines, CellTiter-Glo viability, 72 h; at 44.8 µM (top of the series) unless noted. The method in brief: as §1
Another assay has as its system UISO. Described as above. As to conditions: MCC and control cell lines, CellTiter-Glo viability, 72 h; series mostly up to 46 µM. The procedure, abridged: as §1
The next assay has as its system WaGa. The assay is described as above. As to conditions: MCC and control cell lines, CellTiter-Glo viability, 72 h; series mostly up to 46 µM. The method in brief:
as §1

A further assay deals with C33A. The assay can be described thus: Primary qHTS to identify gynecologic anti-cancer compounds using libraries of approved drugs and bioactive compounds (AID 1345084). Note: nearly all actives have a fitted effect of over 55% in size. The settings on record: Gynecologic cancer cell panel viability, ATPlite luminescence, 48 h; series mostly up to 57.5 µM. The procedure, abridged: (§2)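 Five-concentration response, 48 h; readout is ATP-driven luciferase luminescence.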

The subject of another assay is CAOV3. The description is as above. The settings on record: Gynecologic cancer cell panel viability, ATPlite luminescence, 48 h; series mostly up to 57.5 µM. The method in brief:
as §2

Another assay relates to CASKI. The assay is described as above. As to conditions: Gynecologic cancer cell panel viability, ATPlite luminescence, 48 h; series mostly up to 57.5 µM. The method in brief: as §2
The next assay has as its system Es-2. The assay is described as above. The settings on record: Gynecologic cancer cell panel viability, ATPlite luminescence, 48 h; series mostly up to 57.5 µM. The procedure, abridged: as §2
Another assay deals with HeLa. The assay is described as above. As to conditions: Gynecologic cancer cell panel viability, ATPlite luminescence, 48 h; series mostly up to 57.5 µM. The method in brief:
as §2

The next assay deals with Hek293T. The description is as above. The settings on record: Gynecologic cancer cell panel viability, ATPlite luminescence, 48 h, control line for the selectivity index; series mostly up to 57.5 µM. The method in brief: as §2
A further assay has as its system JEG-3. Described as above. As to conditions: Gynecologic cancer cell panel viability, ATPlite luminescence, 48 h; series mostly up to 57.5 µM. The procedure, abridged: as §2
In another assay the test system is OV90. The assay is described as above. As to conditions: Gynecologic cancer cell panel viability, ATPlite luminescence, 48 h; series mostly up to 57.5 µM. The procedure, abridged:
as §2

A further assay concerns PA-1. The description is as above. The settings on record: Gynecologic cancer cell panel viability, ATPlite luminescence, 48 h; series mostly up to 57.5 µM. The method in brief:
as §2

In the next assay the test system is SKOV3. The assay is described as above. As to conditions: Gynecologic cancer cell panel viability, ATPlite luminescence, 48 h; series mostly up to 57.5 µM. The method in brief:
as §2

The subject of a further assay is Tov-21-G. The assay is described as above. The settings on record: Gynecologic cancer cell panel viability, ATPlite luminescence, 48 h; series mostly up to 57.5 µM. The procedure, abridged:
as §2

Another assay concerns Tov112D. The description is as above. As to conditions: Gynecologic cancer cell panel viability, ATPlite luminescence, 48 h; series mostly up to 57.5 µM. The procedure, abridged:
as §2

Assay [1] in a line: Drug repurposing screens with cells derived from glioblastoma tumor samples (AID 1345199). Note: nearly all actives have a fitted effect of over 40% in size. Note: potency is the fitted concentration of half-maximal effect. The settings on record: GBM patient neurospheres viability, ATP luminescence, 48 h. The procedure, abridged: (§3)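 Four patient lines of CD133+ GBM neurospheres were screened at several concentrations; hits were retested in those lines plus three slower-growing GBM lines, using 48-hour treatment and ATP-based viability.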

In the next assay the test system is astro. The description is as above. As to conditions: viability, ATP luminescence, 48 h; series mostly up to 45.9 µM. The method in brief: as §3
Where [2] appears, read: at 45.9 µM (top of the series), tumour line B.
Where [3] appears, read: at 45.9 µM (top of the series), tumour line D.
The mark [4] stands for this setting: at 46 µM (top of the series), tumour line A.
Setting [5] is: at 46.1 µM (top of the series), tumour line C.
% is set by controls: 0 for no effect and ±100 for the full control effect.

For the molecule `CCCCC/C(C=O)=C\c1ccccc1`, the Potency entry in the assay on MCC-26, in the assay on MKL-1, with MKL-2, in the assay with UISO, with WaGa and with C33A was “inactive” in each case. The Potency entry with CAOV3, in the assay with CASKI, in the assay with Es-2, in the assay on HeLa, in the assay on Hek293T and with JEG-3 was “inactive” throughout. Also, the Potency entry with OV90, in the assay on PA-1, in the assay on SKOV3, in the assay with Tov-21-G, in the assay with Tov112D and in the assay with astro was “inactive” in each case. The result in the assay with NIH3T3 was inactive. Besides, the activity, negative = cell killing was -2.87% in assay [1] (setting [2]), -16.9% in assay [1] (setting [3]), -24.2% in assay [1] (setting [4]) and -7.86% in assay [1] (setting [5]).
For `CCN(CC)CCNC(=O)c1cc(Cl)c(N)cc1OC`, the Potency result with MCC-26, in the assay on MKL-1, with MKL-2, with UISO, with WaGa and with C33A was “inactive” in each case. The Potency result in the assay with CAOV3, in the assay on CASKI, in the assay on Es-2, with HeLa, in the assay on Hek293T and in the assay on JEG-3 was “inactive” each time. For the same molecule, the Potency entry with OV90, in the assay with PA-1, in the assay with SKOV3, in the assay on Tov-21-G, in the assay with Tov112D and in the assay on astro was “inactive” throughout. Moreover, the molecule was classed as inactive in the assay on NIH3T3. Moreover, the activity, negative = cell killing is -15.5% in assay [1] (setting [2]), -19.3% in assay [1] (setting [3]) and 6.62% in assay [1] (setting [5]).
Consider `O=c1cc[nH]c(=O)[nH]1`, for which the Potency entry in the assay on MCC-26, in the assay on MKL-1, in the assay with MKL-2, in the assay on UISO, in the assay on WaGa and in the assay on C33A was “inactive” throughout. In addition, the Potency result in the assay on CASKI, in the assay on Es-2, with HeLa, with Hek293T, with JEG-3 and with OV90 was “inactive” throughout. The Potency result in the assay with PA-1, in the assay on SKOV3, in the assay on Tov-21-G, with Tov112D and in the assay on astro was “inactive” in each case. Besides, the result in the assay with NIH3T3 was inactive. In addition, the activity, negative = cell killing in assay [1] (setting [2]) was -1.25%; in assay [1] (setting [3]) it was -13.5%; in [1] (setting [4]), -25.6%; in assay [1] (setting [5]), -13%.
`CCOC(CN1CCN(CC(C)C(=O)c2ccccc2)CC1)c1ccccc1` (stereo not given): the Potency entry in the assay with MCC-26, in the assay on MKL-1, in the assay with MKL-2, in the assay with UISO, with WaGa and in the assay on C33A was “inactive” in each case. In addition, the Potency entry in the assay with CAOV3, in the assay with CASKI, with Es-2, in the assay with HeLa, with Hek293T and in the assay with JEG-3 was “inactive” in each case. For the same molecule, the Potency entry with OV90, in the assay with PA-1, in the assay on SKOV3, in the assay on Tov-21-G, in the assay on Tov112D and in the assay with astro was “inactive” each time. Besides, in the assay with NIH3T3, the outcome was inactive. For the same molecule, the activity, negative = cell killing in [1] (setting [2]) is -10.2%. Also, the Potency in assay [1] (tumour line A) is 12.6 µM (active).
On to `Oc1cccc(O)c1`, for which the Potency result in the assay with MCC-26, in the assay with MKL-1, in the assay on MKL-2, with UISO, in the assay on WaGa and in the assay on C33A was “inactive” throughout. Moreover, the Potency entry with CAOV3, in the assay with CASKI, in the assay on Es-2, with HeLa, with Hek293T and in the assay with JEG-3 was “inactive” throughout. In addition, the Potency entry in the assay with OV90, with PA-1, in the assay with SKOV3, in the assay on Tov-21-G, with Tov112D and in the assay with astro was “inactive” throughout. Also, the outcome with NIH3T3 was inactive. Moreover, the values for the activity, negative = cell killing in [1] (setting [2]), in assay [1] (setting [3]) and in assay [1] (setting [5]) were -16.6%, -5.28% and 27.8%, respectively.
For `O=C1O[C@H]([C@@H](O)CO)C(O)=C1O`, the Potency result with MCC-26, in the assay with MKL-1, with MKL-2, in the assay on UISO, in the assay with WaGa and in the assay with C33A was “inactive” each time. Further, the Potency result in the assay with CAOV3, in the assay with CASKI, in the assay on Es-2, with HeLa, in the assay on Hek293T and in the assay with JEG-3 was “inactive” each time. The Potency entry in the assay with OV90, in the assay with PA-1, in the assay on SKOV3, in the assay on Tov-21-G, in the assay on Tov112D and in the assay with astro was “inactive” in each case. For the same molecule, the call in the assay with NIH3T3 was inactive. The activity, negative = cell killing in assay [1] (setting [2]) is -10.4% and -5.65%; in assay [1] (setting [3]), -12.1% and -20.9%; in assay [1] (setting [4]), -0.597%; in assay [1] (setting [5]), -3.99% and -11%.
As for `CCOC(=O)c1ccc(O)cc1`, the Potency result in the assay on MCC-26, in the assay with MKL-1, with MKL-2, in the assay with UISO, with WaGa and in the assay on C33A was “inactive” in each case. Further, the Potency entry in the assay on CAOV3, with CASKI, in the assay on Es-2, in the assay with HeLa, in the assay with Hek293T and in the assay with JEG-3 was “inactive” each time. The Potency result in the assay on OV90, in the assay on PA-1, with Tov-21-G, in the assay with Tov112D and with astro was “inactive” throughout. Further, the molecule was called inactive in the assay with NIH3T3. Further, the activity, negative = cell killing in assay [1] (setting [2]) is -7.74%; in assay [1] (setting [3]) it was 6.74%; in [1] (setting [5]), -0.513%.
Regarding `O=C(O)c1ccccc1O`, the Potency result in the assay with MCC-26, in the assay on MKL-1, in the assay with MKL-2, in the assay with UISO, in the assay with WaGa and with C33A was “inactive” in each case. In addition, the Potency result with CAOV3, in the assay with CASKI, in the assay with Es-2, with HeLa, with Hek293T and in the assay with JEG-3 was “inactive” in each case. In addition, the Potency entry in the assay with OV90, with PA-1, with SKOV3, with Tov-21-G, in the assay on Tov112D and with astro was “inactive” each time. The result with NIH3T3 was inactive. The activity, negative = cell killing in assay [1] (setting [2]) is -1.6% and -1.62%; in [1] (setting [3]), -9.17% and -18.2%; in assay [1] (setting [4]) it was -20.3%; in assay [1] (setting [5]), -6.51% and 1.73%.
Take `NCC(=O)CCC(=O)O`: the Potency entry in the assay with MCC-26, in the assay with MKL-1, in the assay on MKL-2, in the assay with UISO, in the assay on WaGa and in the assay on C33A was “inactive” each time. Further, the Potency result with CAOV3, in the assay on CASKI, in the assay with Es-2, in the assay on HeLa, in the assay on Hek293T and in the assay with JEG-3 was “inactive” in each case. Besides, the Potency result in the assay on OV90, with PA-1, in the assay with SKOV3, in the assay on Tov-21-G, in the assay on Tov112D and with astro was “inactive” in each case. In the assay on NIH3T3, the outcome was inactive. Also, the activity, negative = cell killing was -16.2% in assay [1] (setting [2]), -11% in assay [1] (setting [3]), -11% in assay [1] (setting [4]) and -6.71% in [1] (setting [5]).
